tim10-1 inh – growth inhibitors of tim10-1 mutant yeast, primary screen, luminescence, uHTS. AID 463190, 2010. inhibition, % at 20 µM. S. cerevisiae tim10-1 ts strain growth, BacTiter-Glo, 24 h. 330,000 compounds, 2.2% hits;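 active = inhibition of at least 40%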;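 also: mutant grown at 25 °C; 0% = DMSO wells with yeast and 100% = wells holding no yeast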
tim23-1 inh – growth inhibitors of tim23-1 mutant yeast, primary screen, luminescence, uHTS | S. cerevisiae tim23-1 growth, BacTiter-Glo luminescence, 24 h | inhibition, % at 20 µM | 330,000 compounds, 1.3% hits;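 active = growth inhibition of the mutant yeast at or above 50%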;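 also: temperature-sensitive mutant grown at 25 °C; plate controls were DMSO-treated mutant yeast for no effect and medium wells lacking yeast for full effect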
TIM10 inh – growth inhibitors of isogenic TIM10 control yeast, primary screen, counter-screen for tim10-1 yeast inhibitor project, luminescence, uHTS. 330,000 compounds, 1.4% hits. inhibition, % at 10 µM. S. cerevisiae TIM10 strain growth, BacTiter-Glo luminescence, 24 h;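 active = inhibition of 40% or more at the single tested concentration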;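 also: wild-type TIM10 isogenic control strain grown at permissive 25 °C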
NALP1 inh – NALP1 inflammasome inhibitors in reconstituted yeast, colorimetric, S. cerevisiae, triplicate retest | S. cerevisiae NALP1/ASC/caspase-1 growth, X-gal OD620, 72 h | inhibition, % at 10 µM | 280,000 compounds, 0.61% hits; in the data active = inhibition mostly above about 24%, no sharp cut-off; inactive = mostly below about 32%
PfHsp90 set2 – growth inhibition of PfHsp90-expressing yeast, primary screen, antimalarial PfHsp90 inhibitor project, S. cerevisiae, BacTiter-Glo luminescence, single point, set 2; BacTiter-Glo ATP, 48 h; yeast lacking PDR1 and PDR3 efflux regulators; inhibition, % at 9.4 µM; 310,000 compounds, 0.32% hits;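 active = every replicate shows inhibition above about 80%, whatever the replicate mean, limit read from the data; inconclusive = mean inhibition reaches the set limit but some replicate falls short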;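 also: 0% = DMSO neutral controls and 100% = 20 µM radicicol positive controls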
SKKanGAS inh – S. pyogenes SKKanGAS growth inhibitors in kanamycin, primary screen, streptokinase expression inhibitor project, SKKanGAS strain, BacTiter-Glo luminescence; 6 h; inhibition, % at 7.5 µM; 300,000 compounds, 1.3% hits; AID 1662, 2009;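 active = mean replicate score, as percent of positive control median, at least 50; inconclusive = mean below 50 but one replicate at or above 50; inactive = mean and every replicate below 50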;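 also: strain carries kanamycin resistance gene driven by streptokinase promoter and grows in 40 µg/ml kanamycin; loss of luminescence reflects streptokinase promoter inhibition or plain growth inhibition; 0% = median of DMSO wells and 100% = positive control at its reference dose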
tim10 confirm – growth inhibitors of wild-type TIM10 yeast, confirmation, counter-screen for tim10-1 synthetic lethality project, single concentration, luminescence, S. cerevisiae. inhibition, % at 10 µM. 4,600 compounds, 63% hits. shares compounds with TIM10 inh. S. cerevisiae tim10 strain growth, BacTiter-Glo luminescence, 24 h;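 active = inhibition of yeast growth at or above a set limit in either of two replicates at 10 µM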;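 also: this counterscreen used the strain with wild-type TIM10; 0% = yeast with DMSO and 100% = medium wells lacking yeast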
* hit, by the source's call; ? = inconclusive; . = no result given. Rows were chosen to be rich in hits. Some 4.8% of all compounds tested hit in one or more screens of this group.

SMILES	tim10-1 inh	tim23-1 inh	TIM10 inh	NALP1 inh	PfHsp90 set2	SKKanGAS inh	tim10 confirm
O=C(Cc1cccs1)NNC(=S)NC(=O)c1ccc(F)c(F)c1	25	-11	14	0	-37	29	.
CC(c1ccccc1)n1c(-c2ccncc2)n[nH]c1=S (stereo unspecified)	9	12	0	4	-12	14	.
Cc1ccc(/C=C/C(=O)c2cc(Br)ccc2OC(=O)c2ccco2)cc1	37	40	47*	23	-14	19	44*
CCOc1ccc(C(=O)N2CCN(c3ccccn3)CC2)cc1	3	17	11	-2	5	-1	.
Cc1ccccc1NC(=S)N/N=C/C(C)c1ccccc1 (stereo unspecified)	23	25	41*	-12	-17	-2	27
c1ccc(Cc2nc3ccccc3n2Cc2ccccc2)cc1	29	14	44*	38	-10	10	32*
Cc1ccccc1Nc1nc(Nc2ccccc2C)nc(SC2=NCCS2)n1	31	33	42*	-7	-20	12	45*
c1ccc(-c2nnc3sc(CN4CCc5ccccc54)cn23)cc1	12	47	42*	11	9	9	22
COC(=O)C1=NN(C(=O)c2cccc(Br)c2)C(O)(c2ccc(Cl)cc2)C1 (stereo unspecified)	35	22	45*	-7	-11	86*	3
COC(=O)C1=C(N)Oc2cc(C)n(CC3CCCO3)c(=O)c2C1c1ccccc1 (stereo unspecified)	7	12	16	-4	18	0	.
Cc1cc(NC(=O)Nc2ccccc2Cl)no1	1	20	-2	26	6	-4	.
Cn1c(SCC(=O)N(Cc2ccccc2)C(C)(C)C)nc2ccccc21	33	49	40*	-3	-16	-3	24
COc1ccc(CN2CCC(Oc3cc(C(=O)NC4CC4)ccc3OC)CC2)c(O)c1	-10	0	83*	2	2	-2	0
N=c1oc2ccc3ccccc3c2cc1C(N)=S	20	42	42*	14	14	-10	39*
Nn1c(SCc2ccc(Br)cc2)nnc1-c1ccccn1	16	41	46*	1	20	-11	60*
CCOC(=O)c1ccc(NC(=O)c2nn(CC)cc2Br)cc1	18	21	9	6	4	-10	.
O=S(=O)(Nc1nc2ccccc2nc1Cl)c1ccccc1	18	13	18	19	-5	2	.
COc1ccc(C(=O)Nc2cc(OC)cc(OC)c2)cc1	17	32	18	18	-4	4	.
C=CCN(CC=C)C(=O)c1cc2ccccc2c(=O)o1	9	7	9	26	17	15	.
O=C(c1ccc([N+](=O)[O-])s1)N1CCc2ccccc2C1	34	40	45*	3	0	-20	22
Cc1cc(/C=C2\SC(=S)N(C)C2=O)c(C)n1-c1ccc(O)cc1	34	28	74*	-13	96*	65*	91*
CC[n+]1c(/C=C/Nc2ccccc2)sc2ccccc21	19	0	2	7	12	4	.
CCn1c(O)c(/C=C2\C=Nc3ccccc32)sc1=O	16	31	44*	-9	3	-6	-11
CCc1ccc(-c2cc(C(=O)N/N=C/c3c[nH]c4ccccc34)[nH]n2)cc1	9	7	19	12	35	?	.
COc1cccc2cc(-c3nc4ccccc4[nH]3)c(=O)oc12	-31	14	54*	11	28	-2	36*
SMILES	tim10-1 inh	tim23-1 inh	TIM10 inh	NALP1 inh	PfHsp90 set2	SKKanGAS inh	tim10 confirm
Cc1ccc2nc(N(CCCN(C)C)C(=O)c3ccc(S(=O)(=O)N4CCOCC4)cc3)sc2c1	-8	-6	5	10	4	?	.
O=C(NCCCc1ccccc1)c1ccc(F)cc1	2	14	-3	24	15	-3	.
CCCc1cc(NCCCn2ccnc2)n2nc(C)c(-c3ccccc3)c2n1	18	-3	17	-11	12	0	.
O=C1NC(=S)N(c2cccc(Cl)c2)C12CCCCC2	37	27	44*	3	-15	4	8
COc1ccc(NC(=O)C(=O)N/N=C/c2cccnc2)c(OC)c1	5	9	6	3	14	-8	.
O=C(CSc1ncnc2ccccc12)c1ccc2c(c1)OCCO2	37	46	47*	30	-23	-17	-29
CCCn1c2c(c(O)c(C(=O)Nc3ncccc3C)c1=O)CCCC2	25	49	45*	14	0	-1	8
COc1cc2c[n+](C)c3c4ccccc4ccc3c2cc1OC	.	.	.	.	-41	.	.
Cc1cc[n+](C2=C([O-])c3ccccc3C(=O)/C2=N\S(=O)(=O)c2cccs2)cc1C	13	13	1	25	-6	19	.
Cc1cc(C(=O)O)c2ccccc2n1	14	6	11	6	15	-6	.
O=S(Cc1ccc(Br)cc1)Cc1nnc(SCc2c(Cl)cccc2Cl)n1-c1ccccc1 (stereo unspecified)	26	42	41*	.	9	4	23
CCn1c(CNc2cccc(Cl)c2)nnc1SCC(=O)OC1CCCCC1	32	43	34	21	-27	1	.
CC(=O)Oc1oc(-c2ccccc2)nc1C=Nc1ccc(N(C)C)cc1	29	47	45*	-3	-3	0	22
COCCCNCCCOc1ccc(Cl)cc1Br	14	11	9	19	.	-7	.
Cc1cnc(C(=O)OC(C(=O)Nc2cc(C(F)(F)F)ccc2Cl)c2ccccc2)cn1 (stereo unspecified)	28	29	98*	8	-3	6	19
FC(F)Oc1ccc(NC(=S)NCc2ccccc2)cc1Cl	31	24	50*	-12	.	4	33*
COc1ccc(-c2csc(NC(=O)CSCc3c(C)noc3C)n2)c(OC)c1	11	18	83*	.	2	29	-9
CCn1nc(C)c(/C=N/NC(=S)Nc2ccc(Cl)cc2Cl)c1C	39	37	42*	31	-13	6	-10

From PubChem
